# Out of some 320,000 compounds screened, about 8,000 (2.5%) were called active. The sample holds actives, similar compounds and a random draw of the others, so the mix is not that of the screen. Values without a mark were called inactive. Rule as the data show it: active = activation above about 47%; inactive = the rest.
# Biological target: Aryl hydrocarbon receptor (Homo sapiens) (UniProt P35869)
# Assay: AHR activators, primary screen, cell-based, luminescence, luciferase reporter, human (AID 2796);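 also: 0% = vehicle wells and 100% = reference agonist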
# Conditions: AHR-responsive luciferase reporter cells, at 5 µM, stronger effect = higher value
# Aryl hydrocarbon receptor (Homo sapiens), sequence (P35869 whole entry, looked up): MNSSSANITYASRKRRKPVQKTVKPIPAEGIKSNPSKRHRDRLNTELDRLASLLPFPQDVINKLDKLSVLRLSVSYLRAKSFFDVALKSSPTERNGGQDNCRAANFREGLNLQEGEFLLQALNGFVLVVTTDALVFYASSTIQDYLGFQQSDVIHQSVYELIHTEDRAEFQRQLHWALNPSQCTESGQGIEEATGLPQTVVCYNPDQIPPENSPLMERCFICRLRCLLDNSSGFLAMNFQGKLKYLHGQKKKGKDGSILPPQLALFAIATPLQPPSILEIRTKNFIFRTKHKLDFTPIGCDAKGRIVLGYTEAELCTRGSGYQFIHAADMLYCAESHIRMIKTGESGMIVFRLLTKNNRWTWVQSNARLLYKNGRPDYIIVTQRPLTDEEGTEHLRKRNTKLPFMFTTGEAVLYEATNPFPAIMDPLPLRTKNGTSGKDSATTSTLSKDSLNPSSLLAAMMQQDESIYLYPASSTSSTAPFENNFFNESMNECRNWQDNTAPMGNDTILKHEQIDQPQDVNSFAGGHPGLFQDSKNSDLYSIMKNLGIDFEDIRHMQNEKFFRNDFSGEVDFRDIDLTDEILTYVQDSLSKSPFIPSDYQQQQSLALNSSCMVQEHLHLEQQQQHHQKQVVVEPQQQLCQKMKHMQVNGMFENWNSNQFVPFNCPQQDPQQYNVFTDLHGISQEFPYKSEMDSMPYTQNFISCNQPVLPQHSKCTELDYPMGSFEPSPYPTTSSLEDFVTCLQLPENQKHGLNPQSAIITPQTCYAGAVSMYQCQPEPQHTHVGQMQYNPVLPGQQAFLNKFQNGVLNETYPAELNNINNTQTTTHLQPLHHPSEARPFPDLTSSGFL
row,Compound,activation
1,Cc1ccc(-c2nc3ccccc3[nH]2)cc1N,47.4% (active)
2,COc1cc(/C=C2/C(=O)ON=C2C)ccc1OCc1ccccc1F,0.62%
3,CCc1ccc(N(C(=O)c2csnn2)C(C(=O)NC2CCCCC2)c2ccncc2)cc1 (configuration not stated),3.1%
4,Cc1ccc(NC(=O)NCC(c2cccnc2)N2CCOCC2)cc1 (configuration not stated),3.2%
5,CCn1c2ccccc2c2cc(NC(=O)CNC)ccc21,44.7%
6,CCn1c(=O)cc(SCC(=O)NCc2ccc3c(c2)OCO3)c2ccccc21,6.43%
7,CC(C)N1CCc2c(sc(NC(=O)Cc3ccccc3)c2C#N)C1,43.6%
8,Cn1nnnc1SCC(=O)Nc1nc2ccccc2s1,50.3% (active)
9,Cc1cc(OC(=O)c2ccc(Cl)cc2)cc(=O)n1C,-0.96%
10,O=C(Cn1cncn1)N/N=C/c1c2ccccc2cc2ccccc12,84.8% (active)
11,CC1=NN(C(=O)CCc2ccccc2O)C(O)(C(F)(F)F)C1 (configuration not stated),-1.07%
12,CNc1nc(Nc2ccc(C)c(Cl)c2)nc(N)c1[N+](=O)[O-],38.2%
13,CC(C)(C)n1nc(Cc2cccc3ccccc23)c(C#N)c1N,51.2% (active)
14,COc1cc2ccccc2cc1C(=O)Nc1nc(C)c(C(C)=O)s1,6.6%
15,NS(=O)(=O)c1ccc(N=Nc2c(O)[nH]c3ccc(Br)cc23)cc1,-10.5%
16,Oc1ccc(-c2[nH]ncc2-c2nc3ccccc3s2)c(O)c1,48.9% (active)
17,CCOC(=O)c1cc(NC(=O)c2cccnc2)ccn1,4.05%
18,CC1=NN(/C(=N\c2nnc(C)s2)Nc2ccccc2)[C@H](c2ccc(C)cc2)S1,3.18%
19,CSc1nc2sc3c(c2c(=O)[nH]1)CCc1ccccc1-3,74% (active)
20,CCc1cc2c(=O)c(-c3ccon3)c(N)oc2cc1OC,59.6% (active)
21,COc1ccc(C(=O)NC(=S)Nc2ccccc2N2CCN(S(C)(=O)=O)CC2)cc1OC,0.97%
22,COc1ccc(CC(=O)Nc2nc(-c3ccc(F)c(F)c3)cs2)cc1OC,-6.95%
23,CCNC(=S)N(CCc1c(C)[nH]c2ccc(C)cc12)Cc1ccco1,59.4% (active)

row,Compound,activation
1,COc1ccc2ccccc2c1/C=N/NC(=O)c1cc(C)[nH]n1,39%
2,Cc1cc(O)ccc1NC1=CC(=O)CC(C)(C)C1,15.2%
3,Cc1cc(N2CCOCC2)nc(-c2ccc(Br)cc2)n1,86.8% (active)
4,Cc1ccc2[nH]c(=O)c(CN(CCCN(C)C)C(=O)Nc3cccc(Cl)c3)cc2c1,0.48%
5,COc1cccc(OC)c1C(=O)Nc1sc2c(c1C(N)=O)CCCC2,49.1% (active)
6,C=CCn1c(=NC(=O)c2cccs2)sc2cc(NC(C)=O)ccc21,118% (active)
7,Cc1ccccc1Nc1nc(-c2cccnc2)cs1,2.23%
8,CCN(CC)C(=O)C(=O)Nc1cccc(Br)c1,4.98%
9,CCOC(=O)N1CCN(S(=O)(=O)N2CCCC(C(=O)NCCCN3CCC(C)CC3)C2)CC1 (configuration not stated),0.65%
10,COc1cccc(N2C(=O)CN(Cc3ccccc3)C2=S)c1,1.66%
11,COc1cc2ccccc2cc1C(=O)N1CCOCC1,0.61%
12,O=C(NNC(=S)NC(=O)c1cn(-c2ccccc2)nc1-c1ccccc1)c1ccncc1,12.3%
13,Cc1cccc(C)c1NC(=O)C1(C)c2cccc[n+]2CC(=O)N1Cc1cccs1 (configuration not stated),1.93%
14,Cc1ccc(SC(CC(=O)c2ccc(C(C)(C)C)cc2)C(=O)O)cc1 (configuration not stated),-1.16%
15,COC(=O)c1oc2ccc(Br)cc2c1NC(C)=O,1.12%
16,CC(=O)O[C@H]1CC[C@@]2(C)[C@@H](CC[C@@H]3[C@@H]2CC[C@]2(C)[C@@H](C(C)(C)O)C[C@@H]32)C1,1.86%
17,C=CCn1cc(C(=O)NCc2ccc(Cl)cc2)c(=O)c2cc(S(=O)(=O)N(CC)CC)ccc21,11.3%
18,CCCCCCC(=O)Nc1nc(C)c(-c2csc(Nc3cccc(OC)c3)n2)s1,34.4%
19,CC(=O)Nc1ccc(S(=O)(=O)NCC2CCC(C(=O)NCCc3ccccc3)CC2)cc1 (configuration not stated),0.11%
20,Nc1ccc2nn(-c3ccc(Cl)cc3)nc2c1,109% (active)
21,CN(C)CCCNC(=S)N1CCC(c2nc3ccccc3[nH]2)CC1,-0.37%
22,C=CCNc1nc(C)nc(OC)n1,-0.26%
23,CCN(c1ccccc1)S(=O)(=O)c1ccc(C(=O)Nc2ccccc2OC)cc1,1.62%

row,Compound,activation
1,COc1ccc(CCNC(=O)c2ccccc2OCc2ccccc2)cc1,-0.83%
2,COc1ccc2ccccc2c1CNCc1ccccn1,18.4%
3,CCN(C(=O)COC(=O)c1ccc(COc2ccc3c(C)cc(=O)oc3c2)cc1)C1CCS(=O)(=O)C1 (configuration not stated),1.82%
4,CCOc1ccc(C(O)Cc2nc3ccccc3n2C)cc1 (configuration not stated),118% (active)
5,S=c1[nH]nc(-c2cc(-c3ccsc3)n[nH]2)n1-c1ccccc1,84% (active)
6,O=C(Nc1cccc(S(=O)(=O)N2CCCCC2)c1)c1cncc(Br)c1,17.9%
7,CCCNC(=O)c1cnc(-c2ccccc2)nc1-c1ccccc1,3.22%
8,Cc1cccc(C(=O)OCC(=O)NC(C)C2CC3CCC2C3)c1O (configuration not stated),-0.37%
9,CCc1noc(C)c1C(=O)Nc1nc2ccc(OC)cc2s1,1.93%
10,CCOC(=O)c1c(S(=O)(=O)Nc2cccc(Cl)c2)c(C)n(C)c1C,21.5%
11,CCOc1cc(/C=C(\C#N)c2nc(-c3cccs3)c(NC(C)=O)s2)ccc1O,8.05%
12,CCC1C(=O)c2ccccc2N(C)C1=O (configuration not stated),9.44%
13,CSc1ccc(C#N)cc1NC(=O)c1cccc(Cl)c1,58.8% (active)
14,CC(=O)N1CC(C)c2scc(C)[n+]2-c2ccccc21 (configuration not stated),-2.51%
15,Cc1cc(NC(=O)CSc2nnc(-c3ccco3)n2N)no1,1.53%
16,CCOC(=O)Cc1ncccc1C(=O)Nc1ccc(OC)cc1,2.4%
17,O=C(CNC(=O)c1ccc(F)cc1)c1ccccc1,3.71%
18,COc1cccc(-c2nn(C)c3sc(C(=O)N4CCN(c5ccccc5)CC4)cc23)c1,9.25%
19,O=C(CNC(=O)Cc1ccccc1)NCC(=O)OCC(=O)c1ccccc1Cl,22.1%
20,COc1cccc(C(=O)Nc2nnc(S(=O)(=O)N3CCCCC3)s2)c1,9.59%
21,COc1ccc2nc(NC(=O)NC3CCCCC3)sc2c1,5.23%
22,CCOC(=O)C1=C(COC(=O)[C@H](C)NS(=O)(=O)c2ccccc2F)NC(=O)NC1C (some centres not stated),-0.94%
23,CC(C)c1ccccc1OCC(O)CN(CC(O)COc1cccc2ccccc12)C(C)C (configuration not stated),5.3%

row,Compound,activation
1,CC(C(=O)NCCc1ccc(S(N)(=O)=O)cc1)N1C(=O)CC(C)(C)Sc2ccccc21 (configuration not stated),1.77%
2,N#C/C(=C(/O)COc1cccc2ccccc12)c1nc2ccccc2[nH]1,93.7% (active)
3,O=c1c(/C=N/O)coc2ccc(Cl)cc12,-0.55%
4,O=C(NNC(=O)c1cccnc1)Nc1ccccc1,-0.59%
5,CC(C)Cn1c(CCC(=O)O)ccc1-c1cccs1,-1.84%
6,CCC(=O)c1ccc(OCC(=O)OCC(=O)N2CCc3ccccc3C2)cc1,-1.4%
7,CCc1cccc(C)c1NC(=O)COC(=O)CNC(=O)c1cccs1,2.33%
8,CC1CC(=O)Nc2ccccc2N1C(=O)COc1ccc2cc(Br)ccc2c1 (configuration not stated),2.14%
9,COc1cccc(NC(=O)CC(c2ccc(OC(C)C)cc2)c2ccccc2OC)c1 (configuration not stated),-0.21%
10,N#CC1(C#N)C(C(=O)C23CC4CC(CC(C4)C2)C3)C12CCOCC2 (configuration not stated),-2.81%
11,CCC(CO)Oc1cc(NC(=O)c2cccc3ccccc23)c2ncn(C(C)C)c2c1 (configuration not stated),5.86%
12,Cn1nc(-c2ccccc2)c(-c2nc(-c3ccc(Cl)cc3)no2)c1Cl,-1.35%
13,O=C(COc1ccc(Cl)cc1)Nc1ccccc1CO,62.6% (active)
14,COc1ccc(/C=C(\NC(=O)c2ccc(OC)c(OC)c2)C(=O)NCCc2c[nH]c3ccccc23)cc1,13.8%
15,CCOc1cc(-c2cc(-c3ccc(OC)cc3)nc(N)c2C#N)ccc1O,0.62%
16,O=C(Cc1ccccc1)N/N=C/c1ccc(Cl)cc1Cl,1.3%
17,CC(C)C(=O)Nc1cccc(C(=O)Nc2ccc3c(c2)OCO3)c1,56% (active)
18,CC(C)CCNC(=O)C(C)N(C(=O)Cn1nnc(-c2ccc(F)cc2)n1)C1CCCC1 (configuration not stated),-2.15%
19,O=C(Nc1ccc(Cl)cn1)c1cnn2cccnc12,129% (active)
20,O=c1[nH]c2cccnc2n1-c1ccc([N+](=O)[O-])cc1,60.9% (active)
21,CCc1ccc2nc3sc(C(=O)Nc4nnc(CC)s4)c(N)c3cc2c1,0.59%
22,O=C(Nc1cc2c3c(c1)CC(=O)N3CCC2)c1ccccc1F,3.64%
23,Cn1cc(CCC(=O)NC2CC2)c2ccccc21,27.1%
